In PubChem BioAssay:
Active and inactive are the calls of the source.

What was measured:
Albumin (Bos taurus) = Albumin (Bos taurus) (UniProt P02769); assay: compounds binding labelled BSA control protein – biochemical, small-molecule microarray, Alexa647 label, 635/667 nm fluorescence, artefact control for SMM control protein annotation, profiling panel (AID 1118); settings: BSA-A647 binding, fluorescence 635 nm, higher = more signal;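 further: score merges 667 nm emission intensity and signal-to-noise per printed compound spot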
[1] = probe aXIP binding to arrayed compounds – biochemical, NeuroSMM set, 635/667 nm fluorescence, primary screen (AID 1119); settings: small-molecule microarray, higher = more signal, called active from +8 up or from −8 down;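 further: probe is the protein aXip251-270 applied at 1 µg/mL to compound-printed slides; binding of probe to printed compounds measured as 667 nm fluorescence plus signal to noise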
[2] = probe aNOTCH3 binding on compound microarray – biochemical, small-molecule microarray, 635/667 nm fluorescence, primary screen (AID 1120); settings: higher = more signal;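 further: probe is a biotin-tagged antibody raised against NOTCH3 rather than NOTCH3 protein; score merges spot fluorescence near 667 nm with spot signal to noise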
[3] = probe aNOTCH2 binding on compound microarray – biochemical, small-molecule microarray, 635/667 nm fluorescence, primary screen (AID 1121); settings: higher = more signal;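 further: score merges feature fluorescence read at 667 nm with its signal to noise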
[4] = target: Carbonic anhydrase 2 (Homo sapiens) (UniProt P00918); assay: compounds binding carbonic anhydrase 2 – biochemical, small-molecule microarray, Alexa647-labelled CAII, profiling panel (AID 1122); settings: CAII-A647 binding fluorescence, higher = more signal
[5] = COS7 lysate on small-molecule microarray, probe aHis, 635 nm (AID 1123); settings: COS7 cell lysate, fluorescence, higher = more signal;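 further: z-score combines 667nm fluorescence intensity with signal-to-noise per printed compound spot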
[6] = probe aLAP1 signal on lysate-treated microarray – cell lysate, small-molecule microarray, COS7 lysate, primary screen (AID 1124); settings: probe aLAP1, fluorescence, higher = more signal;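 further: lysate comes from COS7 cells expressing LAP1 and is applied at 0.3 µg/mL; score merges spot fluorescence near 667 nm with signal-to-noise over triplicate slides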
Sam68 (KHDRBS1) = assay: compounds binding KHDRBS1 protein – biochemical, small-molecule microarray, 635 nm fluorescence, primary screen (AID 1125); settings: higher = more signal;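 further: score merges 667 nm channel intensity with signal to noise over triplicate slides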
[7] = tested on: Chordin-like protein 2 (CHRDL2); assay: compounds binding chordin-like 2 – biochemical, small-molecule microarray, 635 nm fluorescence, primary screen (AID 1126); settings: fluorescence 635 nm, higher = more signal;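 further: printed compound slides probed with Chrdl2 protein at 4 µg/mL for 1 h at 4 C; score merges 667 nm emission intensity with signal to noise over three replicate slides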
[8] = target: Concanavalin-A (Canavalia ensiformis) (UniProt P02866); assay: compounds binding concanavalin A lectin – biochemical, small-molecule microarray, Alexa647 label, 635 nm, artefact control for SMM control protein annotation, primary screen (AID 1127); settings: ConA-A647 binding fluorescence, higher = more signal;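 further: z combines 667 nm emission intensity with signal-to-noise across three replicate slides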
[9] = compounds binding Alexa647 anti-His antibody – biochemical, small-molecule microarray, 635 nm fluorescence, artefact control for SMM control protein annotation, primary screen (AID 1128); settings: higher = more signal;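 further: score merges feature fluorescence with signal-to-noise for each printed compound spot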
[10] = tested on: Human papillomavirus type 1a E7 protein (residues 1-88); assay: HPV1a E7 small-molecule binders, primary screen, biochemical, small-molecule microarray, residues 1-88, 635 nm (AID 1129); settings: small-molecule microarray binding, fluorescence 635 nm; higher = more signal
[11] = target: Focal adhesion kinase 1 (Homo sapiens) (UniProt Q05397); assay: PTK2 protein binding on printed compound slides – biochemical, small-molecule microarray, 635/667 nm fluorescence, BSA, DTT, primary screen (AID 1130); settings: 635 nm fluorescence, higher = more signal;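 further: composite of spot emission at 667 nm and signal to noise over triplicate slides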
[12] = tested on: Fibrinogen (Alexa647-labelled); assay: Alexa647-fibrinogen binding to printed small molecules – biochemical, small-molecule microarray, 635/667 nm fluorescence, artefact control for SMM control-protein annotation, profiling panel (AID 1131); settings: fibrinogen-A647 binding fluorescence, higher = more signal;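 further: z-score merges 667 nm fluorescence with per-spot signal-to-noise over triplicate slides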
[13] = target: Follistatin (Homo sapiens) (UniProt P19883); assay: FST protein binding to printed compounds – biochemical, small-molecule microarray, 635/667 nm fluorescence, primary screen (AID 1132); settings: 635 nm fluorescence, higher = more signal
[14] = target: Fibroblast growth factor 2 (Homo sapiens) (UniProt P09038); assay: basic fibroblast growth factor binding to printed compounds – biochemical, small-molecule microarray, 635/667 nm fluorescence, primary screen (AID 1133); settings: FGF2, fluorescence 635/667, higher = more signal
[15] = JC-1 mitochondrial potential readout, lung cancer cells – cell-based, A549, JC-1 fluorescence, basal, 24 h, 100 nL, profiling panel (AID 1138); settings: higher = more signal;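 further: A549 lung adenocarcinoma cells under basal conditions with no added stimulus; test concentration not given here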
Lefty1 = Lefty1 protein binding to printed compounds – biochemical, small-molecule microarray, 635/667 nm fluorescence, primary screen (AID 1139); settings: fluorescence 635/667, higher = more signal
[16] = tested on: wheat germ agglutinin (Triticum aestivum), Alexa647-labelled; assay: Alexa647-WGA lectin binding to printed small molecules – biochemical, small-molecule microarray, 635/667 nm fluorescence, artefact control for SMM control-protein annotation, profiling panel (AID 1140); settings: WGA-A647 binding, 635 nm fluorescence, higher = more signal;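 further: score merges 667 nm feature emission with signal to noise over triplicate slides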
[17] = target: Luciferin 4-monooxygenase (Photinus pyralis) (UniProt P08659); assay: inhibition of purified Photinus pyralis luciferase – biochemical, luminescence, purified enzyme, 2006 set, primary screen (AID 1141); settings: purified firefly luciferase, SteadyGlo luminescence, 30 min; higher = more signal, called active from +8 up or from −8 down;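 further: cell-free assay with purified firefly luciferase at 100 ng per well in PBS; test concentration not given here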
Luciferin 4-monooxygenase (Photinus pyralis), sequence (P08659 whole entry, looked up): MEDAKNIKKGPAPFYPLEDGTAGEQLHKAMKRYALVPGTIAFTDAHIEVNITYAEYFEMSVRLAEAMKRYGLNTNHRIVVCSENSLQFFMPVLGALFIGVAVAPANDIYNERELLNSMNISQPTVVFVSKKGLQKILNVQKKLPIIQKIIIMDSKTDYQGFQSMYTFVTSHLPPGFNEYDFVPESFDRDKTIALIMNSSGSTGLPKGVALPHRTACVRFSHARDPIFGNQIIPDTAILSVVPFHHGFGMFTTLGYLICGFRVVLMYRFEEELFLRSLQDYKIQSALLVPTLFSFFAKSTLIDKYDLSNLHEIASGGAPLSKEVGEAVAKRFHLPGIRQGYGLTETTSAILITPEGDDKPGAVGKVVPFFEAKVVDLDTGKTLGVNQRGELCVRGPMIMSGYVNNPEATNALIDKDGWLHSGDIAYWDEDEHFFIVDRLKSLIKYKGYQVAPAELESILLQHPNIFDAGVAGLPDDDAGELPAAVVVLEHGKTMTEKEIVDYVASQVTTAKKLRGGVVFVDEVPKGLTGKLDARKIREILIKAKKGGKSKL

Follistatin (Homo sapiens), sequence (P19883 whole entry, looked up): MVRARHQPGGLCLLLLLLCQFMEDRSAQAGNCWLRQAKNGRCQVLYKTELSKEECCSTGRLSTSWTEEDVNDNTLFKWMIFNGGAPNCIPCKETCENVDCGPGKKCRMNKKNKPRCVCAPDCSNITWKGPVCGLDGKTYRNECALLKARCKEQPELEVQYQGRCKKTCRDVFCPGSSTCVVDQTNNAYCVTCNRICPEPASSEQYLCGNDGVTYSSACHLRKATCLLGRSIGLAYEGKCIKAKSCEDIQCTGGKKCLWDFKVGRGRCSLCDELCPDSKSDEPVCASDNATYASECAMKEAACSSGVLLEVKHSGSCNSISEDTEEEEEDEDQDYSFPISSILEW
Albumin (Bos taurus), sequence (P02769 whole entry, looked up): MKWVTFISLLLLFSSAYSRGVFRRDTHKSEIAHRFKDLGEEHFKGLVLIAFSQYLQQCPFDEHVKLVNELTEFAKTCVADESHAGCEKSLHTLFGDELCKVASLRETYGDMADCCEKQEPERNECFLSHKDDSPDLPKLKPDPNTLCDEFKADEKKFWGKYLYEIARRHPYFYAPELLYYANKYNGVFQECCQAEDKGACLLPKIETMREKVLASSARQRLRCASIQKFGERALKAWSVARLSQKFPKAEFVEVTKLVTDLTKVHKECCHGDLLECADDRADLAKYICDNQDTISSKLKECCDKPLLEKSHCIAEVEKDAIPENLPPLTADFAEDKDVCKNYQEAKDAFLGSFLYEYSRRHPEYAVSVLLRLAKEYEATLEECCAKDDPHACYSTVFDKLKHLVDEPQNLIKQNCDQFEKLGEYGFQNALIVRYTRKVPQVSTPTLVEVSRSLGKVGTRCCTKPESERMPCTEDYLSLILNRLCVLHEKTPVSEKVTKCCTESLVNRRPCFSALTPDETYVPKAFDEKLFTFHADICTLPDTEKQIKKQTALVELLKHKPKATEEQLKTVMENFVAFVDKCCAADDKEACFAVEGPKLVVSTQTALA
Fibroblast growth factor 2 (Homo sapiens), sequence (P09038 whole entry, looked up): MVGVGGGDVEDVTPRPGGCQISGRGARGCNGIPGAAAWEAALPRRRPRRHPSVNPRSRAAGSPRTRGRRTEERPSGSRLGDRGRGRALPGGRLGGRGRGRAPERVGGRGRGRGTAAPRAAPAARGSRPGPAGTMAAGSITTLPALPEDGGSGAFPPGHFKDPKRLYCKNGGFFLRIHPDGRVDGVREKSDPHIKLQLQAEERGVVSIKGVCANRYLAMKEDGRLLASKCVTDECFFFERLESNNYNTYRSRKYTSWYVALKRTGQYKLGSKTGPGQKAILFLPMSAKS
Focal adhesion kinase 1 (Homo sapiens), sequence (Q05397 whole entry, looked up): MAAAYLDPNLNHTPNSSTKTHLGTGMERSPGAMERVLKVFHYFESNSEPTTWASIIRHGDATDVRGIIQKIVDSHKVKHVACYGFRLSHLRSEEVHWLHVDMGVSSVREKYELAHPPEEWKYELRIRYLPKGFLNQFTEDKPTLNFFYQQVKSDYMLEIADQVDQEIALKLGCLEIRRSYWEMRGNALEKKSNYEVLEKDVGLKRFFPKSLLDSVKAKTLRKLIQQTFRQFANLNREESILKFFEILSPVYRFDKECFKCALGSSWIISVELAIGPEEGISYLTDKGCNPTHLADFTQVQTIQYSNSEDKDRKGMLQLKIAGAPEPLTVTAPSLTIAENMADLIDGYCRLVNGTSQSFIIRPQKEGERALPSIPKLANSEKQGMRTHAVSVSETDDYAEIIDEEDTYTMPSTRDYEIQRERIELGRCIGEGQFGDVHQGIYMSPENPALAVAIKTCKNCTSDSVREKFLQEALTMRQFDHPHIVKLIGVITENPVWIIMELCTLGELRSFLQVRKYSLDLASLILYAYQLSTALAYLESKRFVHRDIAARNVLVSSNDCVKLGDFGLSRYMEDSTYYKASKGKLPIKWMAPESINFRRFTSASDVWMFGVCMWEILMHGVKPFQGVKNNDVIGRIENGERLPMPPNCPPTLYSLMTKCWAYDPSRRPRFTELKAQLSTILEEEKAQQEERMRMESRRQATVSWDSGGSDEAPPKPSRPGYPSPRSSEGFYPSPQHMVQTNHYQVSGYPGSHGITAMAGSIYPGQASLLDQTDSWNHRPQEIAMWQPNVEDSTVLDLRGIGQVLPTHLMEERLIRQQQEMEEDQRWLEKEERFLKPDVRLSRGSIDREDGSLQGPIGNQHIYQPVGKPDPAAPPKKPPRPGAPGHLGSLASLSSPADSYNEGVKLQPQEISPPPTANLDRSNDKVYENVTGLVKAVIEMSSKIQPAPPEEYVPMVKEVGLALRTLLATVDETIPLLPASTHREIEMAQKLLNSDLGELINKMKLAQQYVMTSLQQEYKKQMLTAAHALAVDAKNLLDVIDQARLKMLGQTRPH
Concanavalin-A (Canavalia ensiformis), sequence (P02866 whole entry, looked up): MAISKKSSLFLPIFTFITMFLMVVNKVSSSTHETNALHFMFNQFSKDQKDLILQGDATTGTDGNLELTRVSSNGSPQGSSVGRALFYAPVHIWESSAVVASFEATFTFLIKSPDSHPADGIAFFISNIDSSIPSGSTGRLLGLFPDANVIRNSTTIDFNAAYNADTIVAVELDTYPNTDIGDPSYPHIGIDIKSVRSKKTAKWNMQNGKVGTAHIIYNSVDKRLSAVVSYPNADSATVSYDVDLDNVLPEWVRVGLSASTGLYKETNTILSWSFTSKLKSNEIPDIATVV

Structure (SMILES)	composite z-score (Albumin (Bos taurus))	composite Z-score [1]	composite z-score [2]	composite z-score [3]	composite z-score [4]	composite z-score [5]	composite z-score [6]	composite z-score (Sam68 (KHDRBS1))	composite z-score [7]	composite z-score [8]	composite z-score [9]	composite z-score [10]	composite z-score [11]	composite z-score [12]	composite z-score [13]	composite z-score [14]	z-score [15]	composite z-score (Lefty1)	composite z-score [16]	z-score [17]
COCC(=C=CC[C@H](O)c1ccc(CO)o1)CCO	0.0697	0.701 (inactive)	0.0066	-0.14	0.748	1.27	-0.0497	0.601	0.0549	0.494	1.28	0.58	0.646	0.501	1.3	1.14	0.0889	0.915	0.277	-0.561 (inactive)
C=C(COC)/C(=C/C[C@H](OC(=O)c1ccncc1)c1ccc(CO)o1)c1cnc2ccccc2c1	-0.0377	0.99 (inactive)	0.0282	-0.123	0.915	1.04	1.12	1.27	0.766	1.08	0.283	1.15	0.382	0.271	1.25	0.222	0.818	1.57	0.734	-1.72 (inactive)
CO[C@H]1O[C@H](CO)[C@@H](OC(=O)CCc2ccccc2)[C@@H]2OC(=O)[C@@H](Cc3ccccc3)C/C=C/C[C@H](Cc3ccccc3)C(=O)O[C@@H]12	0.0544	-0.0061 (inactive)	-0.0014	-0.0861	0.116	0.88	0.338	1.13	0.0642	0.6	0.623	1.03	0.178	0.28	1.28	1.31	2.11	0.396	0.0856	0.769 (inactive)
COC(=O)[C@@]1(Cc2ccc(OC)cc2)[C@H]2c3cc(C(=O)N4CCCC4)n(CCc4c[nH]c5ccc(OC)cc45)c3C[C@H]2CN1C(=O)c1ccccc1	0.93	-0.453 (inactive)	0.319	0.387	0.711	2.81	0.8	1.11	-1.04	0.852	1.99	1.18	0.894	0.755	1.22	-0.904	0.675	-0.162	1.29	1.3 (inactive)
CC(C)C(CO)N1C(=O)[C@@H]2[C@H]3C(=O)OCC=C[C@H]3OC23C=CCN(c2ccc(Cl)cc2)C(=O)[C@@H]13 (stereo not given in full)	-1.26	-0.268 (inactive)	-0.171	-0.117	0.839	-0.372	-0.364	0.0729	-0.847	-0.842	-1.82	-1.22	-0.265	-0.934	-0.728	-0.794	1.05	-0.712	-0.928	-0.469 (inactive)
CC[C@@H]1O[Si](C(C)C)(C(C)C)c2c1cc(-c1cc(C)c(OC)c(C)c1)nc2-c1ccc(Oc2ccccc2)cc1	-0.145	-0.837 (inactive)	-0.0967	-0.141	-0.272	0.133	-0.006	-0.807	-0.77	-0.0734	-0.23	-0.772	-0.29	-1.22	-0.261	-0.315	-0.413	0.287	0.1	1.09 (inactive)
COC(=O)[C@@]1(Cc2ccc(F)cc2)[C@H]2c3cc(C(=O)N4CCCC4)n(Cc4ccc(C)c(F)c4F)c3C[C@H]2CN1C(=O)c1ccccc1	1.04	-0.474 (inactive)	-0.0304	0.219	0.834	0.922	1.14	-0.451	-0.186	-0.927	1.39	0.821	0.572	0.511	-0.115	-0.132	-0.494	-0.605	0.921	-12.5 (active)
O=C1N(CCS(=O)(=O)c2ccccc2)c2ccccc2[C@H]2OC(c3ccc(OCCCO)cc3)=N[C@@]12Cc1ccccc1	-0.154	1.47 (inactive)	0.146	0.087	0.555	2.93	0.991	1.29	1.4	1.14	2.15	0.936	0.548	0.587	1.54	1.75	1.08	0.476	0.943	-8.53 (active)
CCCCCN1CC=CC23O[C@@H]4/C=C\CCC(C)OC(=O)C4[C@H]2C(=O)N(C(CO)C(C)C)[C@@H]3C1=O (stereo not given in full)	0.157	0.141 (inactive)	-0.247	-0.182	0.824	0.337	0.57	0.132	-0.461	0.192	1.03	-0.46	1.94	-1.41	0.032	-0.318	-0.87	0.287	1.41	0.551 (inactive)
CCOC(=O)C[C@H]1[C@H](OC(=O)c2ccccc2-c2ccccc2)[C@@H](NC(=O)c2ccc3ccccc3c2)c2cc(OCCCO)ccc2N1C(=O)c1ccccc1	0.5	-0.0287 (inactive)	0.138	-0.206	0.355	0.462	-0.0843	0.735	0.578	0.215	1.49	0.844	0.288	0.609	0.91	1.08	1.04	0.868	-0.0223	-0.124 (inactive)
